A short description of test [1]: CCTE_Shafer_MEA_acute_burst_duration_mean: CCTE's Neural Acute Assay for Mean Burst Duration, Shafer Lab (AID 2284014).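 Note: hits are decreases in mean burst duration relative to DMSO controls.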 Summed up:
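Read-out is the per-well percent change in mean burst duration (first to last spike within a single-electrode burst) between 40-min recordings before and after compound. Cultures were primary rat cortical neurons on MEAs, dosed at 0.03-40 uM on DIV 13 or 15.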

A short description of test [2]: CCTE_Shafer_MEA_acute_per_burst_spike_number_mean: CCTE's Neural Acute Assay for Average Number of Spikes Per Burst, Shafer Lab (AID 2284015).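 Note: hits are decreases in mean spikes per burst versus baseline.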 The method in brief: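 Read-out: percent change in mean spikes per burst, each well's post-exposure 40-min recording versus its own 40-min baseline. Rat cortical cultures, DIV 13 or 15, compounds 0.03-40 uM; DMSO is negative control, loss-of-signal fitting.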

Test [3] can be described thus: CCTE_Shafer_MEA_acute_interburst_interval_mean: CCTE's Neural Acute Assay for Mean Interburst Interval, Shafer Lab (AID 2284016).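 Note: percent change of mean interburst interval versus each well's own pre-dose baseline; curves fitted for decrease in interburst interval relative to DMSO.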 Summed up:
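Rat cortical cultures, DIV 13/15; 20 min equilibration, 40 min baseline, compound 0.03-40 uM, 40 min re-recording, 37 C. Spikes detected at 8x rms noise (300-5000 Hz band-pass). Endpoint: % change in interburst interval, fitted in loss direction vs DMSO.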

Test [4] is described as follows: CCTE_Shafer_MEA_acute_burst_percentage_mean: CCTE's Neural Acute Assay for Percentage of Spikes in a Burst, Shafer Lab (AID 2284017).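 For AC50: curve fitted for loss of signal so potency reflects decreased burst percentage.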 The method in brief:
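Rat cortical cultures, DIV 13/15, 37 C. Spikes detected at 8x rms noise (300-5000 Hz band-pass). Burst spikes/total spikes averaged across electrodes per well; % change post- vs pre-treatment (40 min each), loss-of-signal fit vs DMSO.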

The nature of test [5]: CCTE_Shafer_MEA_acute_per_network_burst_electrodes_number_mean: CCTE's Neural Acute Assay for Mean Number of Electrodes in a Network Burst, Shafer Lab (AID 2284021).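 Note: curves fitted for decreases only so hits reduce electrodes per burst.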 The method in brief: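 Percent change from baseline was computed as mean electrode count per network burst, comparing 40 min recordings before and during compound (0.03-40 uM) exposure. Cultures were rat cortical neurons at DIV 13 or 15, recorded on MEAs at 37 C with an adaptive 8x rms threshold.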

Test [6] can be described thus: CCTE_Shafer_MEA_acute_cross_correlation_HWHM: CCTE's Neural Acute Assay for Cross Correlation at Half Width at Half Maximum, Shafer Lab (AID 2284026).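 For outcome: spontaneous network firing of rat primary cortical neurons on multiwell microelectrode arrays.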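 Note: percent change per well from pre-dose baseline in spike cross-correlogram half width; hits are a decrease in cross-correlogram half width relative to DMSO.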 Summed up: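 Per-well percent change in cross-correlogram half width at half maximum, derived from 40-min recordings before and after compound (0.03-40 uM) at 37 C. Cultures were rat cortical neurons, DIV 13 or 15, with adaptive spike detection at 8x rms.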

Test [7] can be described thus: CCTE_Shafer_MEA_acute_LDH: CCTE's Lactate Dehydrogenase Assay for Cytotoxicity in the Neural Acute Assay, Shafer Lab (AID 2284086; active = hit-call score of the fitted dose curve at least 0.9, where 1 is the maximum;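 note: active means LDH release rises above DMSO vehicle level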). Summed up:
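Primary rat cortical neurons on 48-well MEA plates, treated on day 13 or 15 post-plating. After the 40-min recording with compound, medium LDH release was read by absorbance at 490 nm. Gain of signal was fitted against DMSO negative control.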

The test system of test [8] is guinea pig Dopamine Transporter (DAT), gene 100714898. Put plainly: NVS_TR_gDAT: NovaScreen (NVS) Transporter Assay for guinea pig Dopamine Transporter (DAT) (AID 2283369; active = hit-call score of the fitted dose curve at least 0.9, where 1 is the maximum;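 note: active compounds lower bound radioligand signal relative to DMSO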). Summed up:
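Radioligand displacement on membranes from guinea pig striatum, 2 h exposure, bound label counted by filtration and scintillation. Tested at 25 uM in duplicate, then actives in concentration series to 50 uM; DMSO as negative control.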

Test [9] in a line: CCTE_Shafer_MEA_dev_LDH: CCTE's Lactate Dehydrogenase Assay for Cytotoxicity in the Neural Network Formation Assay, Shafer Lab (AID 2284068; active = hit-call score of the fitted dose curve at least 0.9, where 1 is the maximum;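 note: exposure for twelve days from plating with re-dosing on DIV 5 and 9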). Summed up: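 Cytotoxicity companion to network-formation recordings: rat cortical neurons received compound over 12 days of development, re-dosed at DIV 5 and 9 feeds. Viability was inferred from LDH enzyme activity relative to DMSO.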
A short description of test [10]: TAMU_PeakParms_SingleDonor1434_Chronotropy: Texas A&M University (TAMU) 1.5-hr Human Induced Pluripotent Stem Cell (iPSC)-derived Cardiomyocytes Calcium (Ca+2) Flux Assay for Cardiotoxicity: Chronotropy (changes in peak frequency) (AID 2284217). As to conditions: actives raise or lower the signal. Summed up: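 Beat frequency of single-donor iPSC cardiomyocytes was recorded through a calcium-sensitive dye 1.5 hours after exposure to four concentrations up to 100 uM. An EC05 point of departure was derived.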

Test [11] addresses human Matrix Metalloproteinase-9 (MMP9), MMP9 (gene 4318) (UniProt P14780). Put plainly: NVS_ENZ_hMMP9: NovaScreen (NVS) Enzymatic Assay for human Matrix Metalloproteinase-9 (MMP9) (AID 2283190; active = hit-call score of the fitted dose curve at least 0.9, where 1 is the maximum;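 note: cell-free recombinant MMP9 protease activity read by fluorescent substrate signal; active means inhibition seen as loss of fluorescence signal versus DMSO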). Summed up:
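Inhibition was scored as loss of fluorescence signal against DMSO controls. The recombinant protease was exposed to chemicals for 1 hour before reading; initial testing used 25 uM in duplicate.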

The nature of test [12]: CEETOX_H295R_ESTRADIOL: CeeTox H295R High-throughput Steroidogenesis Assay for Estradiol (AID 2283440).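 Note: estradiol secreted into medium quantified by LC-MS/MS after dansyl derivatisation.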 To be noted: actives raise or lower the signal. Summed up:
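Estradiol in spent medium measured by LC-MS/MS after dansyl chloride derivatisation. Forskolin-primed (10 uM, 48 h) human adrenal H295R cells received test chemical 48 h at 0.1% DMSO; concentrations lowered until MTT viability >/=70%.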

A short description of test [13]: CEETOX_H295R_ESTRONE: CeeTox H295R High-throughput Steroidogenesis Assay for Estrone (AID 2283441).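 For AC50: human adrenal H295R cells prestimulated with forskolin for two days.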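 Note: estrone secreted into medium measured by LC-MS/MS after dansyl derivatization.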 As to conditions: actives raise or lower the signal. The method in brief: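 H295R cells; 48 h forskolin (10 uM) prestimulation; 48 h compound exposure, 0.1% DMSO final. Medium estrone: MTBE extraction, dansyl derivatization, HPLC-MS/MS. Bidirectional fit vs DMSO.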

The target in test [14] is sheep Cyclooxygenase-1 (Cox1), PTGS1 (gene 443551) (UniProt P05979). Kind of test: NVS_ENZ_oCOX1: NovaScreen (NVS) Enzymatic Assay for sheep Cyclooxygenase-1 (Cox1) (AID 2283239; active = hit-call score of the fitted dose curve at least 0.9, where 1 is the maximum;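 note: actives reduce cyclooxygenase activity so potencies are for inhibitors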). Summed up:
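Colorimetric enzyme readout using sheep seminal-vesicle cyclooxygenase-1, measured 0.66 h post-dosing. Single-concentration duplicates at 25 uM first, then concentration series for actives, with DMSO as baseline and plate controls.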

Test [15] is described as follows: IUF_NPC1a_proliferation_area_72hr: Leibniz Research Institute for Environmental Medicine (IUF) 72-hour Neural Progenitor Cell Proliferation Area Assay (NPC1a) (AID 2284208). Summed up: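 Proliferation read as increase in sphere area by phase-contrast imaging over 72 h continuous compound exposure (no renewal) of hNPC spheres grown with EGF/FGF at 37C, 5% CO2. Growth-factor withdrawal served as positive control; DMSO as baseline.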

Test [16] in a line: IUF_NPC2c_oligodendrocyte_migration_120hr: Leibniz Research Institute for Environmental Medicine (IUF) 120-hour Neural Progenitor Cell Migration Assay for Oligodendrocyte Migration (NPC2c) (AID 2284297).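 Note: O4-positive oligodendrocyte migration distance divided by radial glia migration distance.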 The method in brief: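 Exposure runs 5 days from differentiation onset at 37C, seven concentrations plus solvent control, DMSO at most 0.1%, applied to primary hNPC spheres on laminin. After fixation, O4 immunostaining gives oligodendrocyte distance from the sphere core, relative to radial glia migration.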

Test [17] in a line: IUF_NPC2a_radial_glia_migration_120hr: Leibniz Research Institute for Environmental Medicine (IUF) 120-hour Neural Progenitor Cell Migration Assay for Radial Glia Migration (NPC2a) (AID 2284298). The method in brief: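 Migration distance in um, sphere core edge to migration-area edge, derived by nuclei-density algorithm from Hoechst images after 120 h compound exposure. Primary hNPC spheres differentiated on poly-D-lysine/laminin in N2 medium, 37C; medium half-replaced day 3.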

The nature of test [18]: IUF_NPC2a_radial_glia_migration_72hr: Leibniz Research Institute for Environmental Medicine (IUF) 72-hour Neural Progenitor Cell Migration Assay for Radial Glia Migration (NPC2a) (AID 2284299). Summed up: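 Human fetal cortex (GW 16-19) neural progenitor spheres, 0.3 mm, plated on poly-D-lysine/laminin in N2 differentiation medium with compound from day 0. Radial glia migration distance (um, sphere core edge to migration edge) measured manually in four directions on 72 h brightfield images; well mean used.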

A short description of test [19]: IUF_NPC2b_neuronal_migration_120hr: Leibniz Research Institute for Environmental Medicine (IUF) 120-hour Neural Progenitor Cell Migration Assay for Neuron Migration (NPC2b) (AID 2284300). Summed up: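 TUBB3-positive neurons are imaged after 120 h of differentiation, and their mean distance from the sphere edge is normalised to radial glia migration. Single 0.3 mm fetal hNPC spheres on poly-D-lysine/laminin received 7 compound concentrations, ≤0.1% DMSO, refreshed at day 3.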

Test [20] in a line: IUF_NPC3_neuronal_differentiation_120hr: Leibniz Research Institute for Environmental Medicine (IUF) 120-hour Neuronal Differentiation Assay (NPC3) (AID 2284301). Summed up:
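Single 0.3 mm neurospheres from human fetal cortex were plated in differentiation medium containing test compound. Medium was half-replaced on day 3. After 120 h cells were fixed, immunostained and imaged, and neuronal fraction was scored against DMSO control.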

By AC50 is commonly meant the concentration giving half of the maximal activity seen.

Inconclusive results are not listed. Activity calls are given as the source filed them. Rule for the calls, unless noted: active = hit-call score of the fitted dose curve at least 0.9, where 1 is the maximum; inactive = score below 0.9.

human Matrix Metalloproteinase-9 (MMP9), MMP9 (gene 4318), sequence (P14780 whole entry, looked up): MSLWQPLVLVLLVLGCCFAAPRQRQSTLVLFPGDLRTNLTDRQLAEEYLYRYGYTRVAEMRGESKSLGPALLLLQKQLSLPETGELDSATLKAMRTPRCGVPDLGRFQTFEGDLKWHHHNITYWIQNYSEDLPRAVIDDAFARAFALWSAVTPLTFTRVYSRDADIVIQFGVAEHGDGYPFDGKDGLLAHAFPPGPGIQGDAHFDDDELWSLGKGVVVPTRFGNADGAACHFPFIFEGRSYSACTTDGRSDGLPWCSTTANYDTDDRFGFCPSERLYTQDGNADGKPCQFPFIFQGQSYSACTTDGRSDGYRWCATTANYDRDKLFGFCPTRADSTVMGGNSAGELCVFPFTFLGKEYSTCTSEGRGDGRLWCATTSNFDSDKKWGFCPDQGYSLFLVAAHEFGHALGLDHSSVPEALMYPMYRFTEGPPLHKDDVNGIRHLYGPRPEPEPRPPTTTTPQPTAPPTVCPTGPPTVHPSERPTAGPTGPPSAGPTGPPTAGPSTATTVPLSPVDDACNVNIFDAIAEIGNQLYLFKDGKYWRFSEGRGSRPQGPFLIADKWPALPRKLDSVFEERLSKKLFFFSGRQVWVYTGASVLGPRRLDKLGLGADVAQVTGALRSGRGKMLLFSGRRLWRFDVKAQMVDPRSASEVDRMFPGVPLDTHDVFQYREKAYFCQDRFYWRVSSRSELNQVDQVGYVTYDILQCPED
sheep Cyclooxygenase-1 (Cox1), PTGS1 (gene 443551), sequence (P05979 whole entry, looked up): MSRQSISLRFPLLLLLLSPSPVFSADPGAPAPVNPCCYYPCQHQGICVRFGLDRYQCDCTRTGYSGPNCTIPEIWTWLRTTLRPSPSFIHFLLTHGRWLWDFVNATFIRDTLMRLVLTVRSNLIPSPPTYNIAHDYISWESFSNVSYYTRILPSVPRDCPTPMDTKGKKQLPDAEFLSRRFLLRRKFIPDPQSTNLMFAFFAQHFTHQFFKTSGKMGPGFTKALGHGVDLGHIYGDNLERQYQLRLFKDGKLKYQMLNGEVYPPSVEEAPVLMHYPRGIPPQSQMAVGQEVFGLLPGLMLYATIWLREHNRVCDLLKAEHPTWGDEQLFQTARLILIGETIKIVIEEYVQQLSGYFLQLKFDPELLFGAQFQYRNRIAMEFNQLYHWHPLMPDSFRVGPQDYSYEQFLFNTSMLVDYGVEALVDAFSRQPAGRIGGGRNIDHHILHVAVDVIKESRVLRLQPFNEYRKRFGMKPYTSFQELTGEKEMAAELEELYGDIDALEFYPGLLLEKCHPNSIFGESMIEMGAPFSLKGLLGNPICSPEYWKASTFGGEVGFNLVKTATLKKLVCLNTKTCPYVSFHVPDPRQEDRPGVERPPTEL

Regarding `O=c1c2ccccc2c(=O)c2c1cc(Cl)c1[nH]c3c([nH]c12)c(Cl)cc1c(=O)c2ccccc2c(=O)c13`, the result in test [1], in [2], in test [3], in test [5], in [6] and in test [7] was inactive. In test [4], the AC50 is 21 µM (active).
As for `O=S(=O)(c1ccccc1)c1ccccc1`, the AC50 in test [8] was 19.9 µM (active).
For `CC1CCCC1.[C-]#[O+].[C-]#[O+].[C-]#[O+].[Mn]`, the result in test [9] was inactive. Moreover, the half-maximal activity concentration (AC50) in [10] was 50 µM (active).
`CC(C)CCCCCCCOC(=O)c1ccccc1C(=O)OCCCCCCCC(C)C`: in [11], the half-maximal activity concentration (AC50) is 10.9 µM (active).
For the compound `O=CNC(N1CCN(C(NC=O)C(Cl)(Cl)Cl)CC1)C(Cl)(Cl)Cl` (centres undefined), the compound was called inactive in test [12] and in test [13].
Regarding `CC(C)(C)C(O)C(Oc1ccc(-c2ccccc2)cc1)n1cncn1` (centres undefined), the AC50 in test [8] is 18 µM (active). The compound was classed as inactive in test [12] and in test [13].
For the compound `O=P1(NCCCl)OCCCN1CCCl` (centres undefined), the result in test [14] was inactive.
For the compound `N#Cc1cccc(C#N)c1`, the AC50 in test [11] is 7.24 µM (active); in test [14] it was 29.2 µM (active).
For the compound `CCC[N+](=O)[O-]`, the AC50 in test [11] is 6.06 µM (active).
`CC(C)CCCCCCCOP(=O)(Oc1ccccc1)Oc1ccccc1`: in test [8], the AC50 is 12.2 µM (active). Also, the compound was called inactive in [9], in test [15], in test [10], in [16], in [17] and in test [18]. The outcome in [19] and in test [20] was inactive.
Consider `S=c1[nH]c2ccccc2[nH]1`, for which the AC50 in test [14] was 0.984 µM (active).
For the compound `CNC(=N[N+](=O)[O-])NCC1CCOC1` (centres undefined), the outcome in [9], in [15], in [16], in test [17], in [18] and in [19] was inactive. Moreover, the compound was classed as inactive in [20].
As for `c1ccc(Nc2ccc3ccccc3c2)cc1`, the compound was called inactive in test [14], in [12] and in test [13].
Turning to `CN(C)CCC#N`, the AC50 in [11] is 9.19 µM (active).
Turning to `CNC(=O)Oc1cc(C)c(SC)c(C)c1`, the AC50 in test [8] was 25 µM (active). The result in [12] and in test [13] was inactive.
With `CC1(C)[C@H](C(=O)O[C@H](C#N)c2cccc(Oc3ccccc3)c2)[C@@H]1C=C(Br)Br`, the AC50 in test [1] was 0.418 µM (active); in [2] it was 0.387 µM (active); in test [3], 2.09 µM (active); in test [4] it was 1.1 µM (active); in test [6] it was 3.1 µM (active); in test [17] it was 0.0654 µM (active). Moreover, in test [18], the AC50 was 0.67 µM (active). Moreover, the compound was classed as inactive in test [5], in test [7], in test [15], in test [10], in test [16] and in [19]. Also, the outcome in [20] was inactive.
As for `O=[N+]([O-])O`, the compound was classed as inactive in test [1], in [2], in test [3], in test [4], in test [5] and in test [6]. Besides, in test [7], the outcome was inactive.
Turning to `Cc1ccc(OP(=O)(Oc2ccc(C)cc2)Oc2ccc(C)cc2)cc1` (tested in a mixture with another compound), the compound was classed as inactive in test [1], in [9], in test [7], in test [15], in [10] and in [16]. For the same compound, the compound was classed as inactive in test [17], in [18], in [19] and in test [20]. Further, the AC50 in test [2] was 3.99 µM (active); in [3], 7.32 µM (active); in test [4], 6.45 µM (active); in test [5] it was 7.68 µM (active); in test [6], 8.25 µM (active).
Take `CC=Cc1ccc2c(c1)OCO2`: in [11], the AC50 was 5.42 µM (active).
Regarding `Cc1cc(C)c(C2=C(OC(=O)CC(C)(C)C)C3(CCCC3)OC2=O)c(C)c1`, in [12], the compound was classed as inactive. Besides, in test [13], the AC50 is 20.7 µM (active).
On to `CC(C)(C)C(=O)CCl`, for which, in test [14], the call was inactive.
